Results as given in the supplement of paper PMC12632987.
The full ranking holds about 4,500 sequences; the median of “median log2 fold change of GCK-ALFA target abundance (FLAG IP / Myc IP barcode read proportion)” is about 0.078, and the lowest 2% start at about -0.6. The sample as a whole holds a higher share of the lowest values than the screen did.

B1: GBRAP_160_4005 (protein)
chain: SAEIEALIKEIEELVKETKEWMKGLSPEERLTLARGMVGEIIQLAIDSPAVSDETEDKIAEIGDETIARLEANANASLEVWEKILDDYLEKVKELLKSDE
B2: GBRAP_11_2908 (protein)
chain: KKEKLKEAAKLAEKAAKLIEQLIKNGADDKELWAEAEKAAEELLKLAKEYLDESTVELAEYALELLKKAQADPKNAQQYLNEALATVRVILGQILLAIEE
B3: GBRAP_78_6697 (protein)
chain: EVEELLEKALELLDQALKLSKQLPEDLRNEVTYHLVEAITDLEEAIEEGADLEELKEALEHLDKAIALVKANDTPLTQPLLKLLTEAKKLLEEAIKKLEE
B4: GBRAP_125_3109 (protein)
chain: SEDELLAALRALARALGFSEEEAEEAAELARRFSLRQTLYAIFLAEGEEELADLVEQLTEEQARAALAALAAWLAAHPDATKEEVLAQARAILEAELARA
B5: GBRAP_9_7186 (protein)
chain: MQEKKEKILEEVKEELELAIEVAPEEYKELIKEKTEEVLKELEKAVKDENTTLEELLKKLEELFEKLIEIAKKNVPKETYLQIEAILGTAILSAEEIIEE
B6: GBRAP_26_5464 (protein)
chain: MEEAFREASDRVDEIAAKLSNPEAAAAVRAEADTILLELEERIEAGEDIEKAVKEAEEEFLKEAREIGKEEGLPEEEIERLEKELSEVFKELEERLKKAK
B7: GBRAP_160_4037 (protein)
chain: NEKLKKLKKFAEEVFEEAKELVEGTSVEEAAVIIDVAAGEIIMEAVELGIDDDELEDFIDEIGDEAVAYLLAHPDLSEEEIKELIEEAREKVLEKIDEAE
B8: GBRAP_160_4038 (protein)
chain: NEKLEKLAKFAEEVFKEAEELIKGTTVEEAAVIVDVATGEIIMEAVELGIDNDELEDFIDEIGDEAVAYLLAHPDLTEEEIQALVKEAKEKILKKIKEAS
B9: GBRAP_52_6009 (protein)
chain: MREELRERLEEALALVRAGRLEEARALVTELVESLDEEELELLIELLAEMAREAAPEDFDAVWTLAELVAEEMRRAGKDEVLADLLEARVAAALYEAEQR
B10: GBRAP_52_5877 (protein)
chain: MLEEAVKLLEEAVKAKKEGKEKELKEILKKIVEEFSEETILAAVKKLAEKVLTKSLEEAEAFYETVELLSDILLEAGKSEEIASLMEAIAGATLYTVEQK
B11: GBRAP_11_2629 (protein)
chain: KKEILKKKAELAKKLAEKVEKLLKEGVDNEELLKEIEKLLKEIAELTEKYGTEADKSLVEVAKELFEEAKKDKENKEKYLKELLAAAKVLEGDYLLEIEE
B12: GBRAP_35_5618 (protein)
chain: MSDEELTDMLVDLIEDATAAVPDVSVETLAAIAASLSRAVRSLAEELAGNAENLRRLADAVEALRDAIERHHGDDPLAQETIAALTATAEEIRARAAASE
B13: GBRAP_160_4664 (protein)
chain: SEEIEKLLEEIRELLLETLDWTKDLDPASREALLRAAVGDVLQLLFENPLVTDEVEDYAEEVLEEMREYVLANPDLTDEEREALVDEVVDKIREKILEES
B14: GBRAP_11_2937 (protein)
chain: EKEKLKKAQELAKEAQELLKKIQKAGKLDEELLKKAQELLKKAAELAKELGLEEEQKDLELAQELLEEVQKAGKLDETKVAAAQALVFDVAHELEEKLEE
B15: GBRAP_52_6133 (protein)
chain: MREELREKVLELLELVKAGKLEEAKKRLLKIAKELSDEELREFAREFAEVVRELPPEDLDAAAELLELAEEALEEAGRPEELISLLIGEGARALYEVEQR
B16: GBRAP_11_2673 (protein)
chain: MKEKLLEAAELAEKAAKLVEELIKEGVDNEELLKELKKLLEELKKLAKEYLSKALQKDVEVAEELFKELLEDEENRLEYAEQLLAALRVLEGNLLLEADE
B17: GBRAP_52_6314 (protein)
chain: MSERMEELARRLLELMLAGDEEGARALIRELVKTLSEEELLLLAEELARLAKTLDAEGLDALARLLELIEDEMEEEGVDERIIAEIRGIIITAIYEAEQR
B18: GBRAP_53_6413 (protein)
chain: AEAEIAALRAEVKATARAAAAADEATLAALVAEIGALLAALKAAGMPDEELTALAEEVARTLRAAGAPDSALVALAGHLAALGLEEATAAVAEEAVEELE
B19: GBRAP_35_5548 (protein)
chain: DSDEETAEMLVDTIEDIVEALPDVSEEDRVALAEAALRLARDLVELQPKNKELIKRAIEALERIKEIIEESDLPEEVRERLVREIEELIEELKKILEENE
B20: GBRAP_35_5549 (protein)
chain: DSDREIAEMLVDTIEDIVEALPDVSEEDKIALAKAAIRLARDLVELKPKDEELIKRAIEALERIKEILEESDLPEEDKEELIEEIEELIEELKKLLEENK
B21: GBRAP_122_2955 (protein)
chain: SKEEEVERLVEETVEAAKKGDFAATILEALKEAAERFDAESLIRLAERLAERARELGKEAEAALAFATAAQWLLEERPELAEAADRLLELADELLDLLEE
B22: GBRAP_166_4966 (protein)
chain: MEEEIKEEFKKYLEELKEKMKKANEEEKLELLAEAAEKLREAKEAGVSRETLRELIRYLIELAKEVGLTDSQVYGALSILADLDEEEIDILEEEIAEVRA
B23: GBRAP_166_4889 (protein)
chain: STEEAIREIERLAEEAIANIAALTPEELLAVFIEMVEIVERAGATPELRAALAEAAARIVAAAVAAGRDWDEVESLALAAVGDDEELLDAVEATLAALRA
B24: GBRAP_74_6553 (protein)
chain: SAALKKEIDAAAKAGDADKLIKLARKAVKEGDIDVAVHALGQLAKLAVKKAKAGDYDELDKLIDAIVEILEKVPDEALTDETWKAIAAAIKAAIEAEKAR
B25: GBRAP_160_4776 (protein)
chain: SEKEEKLKKKIKEAKEEILESIDTLSPEETLTVAIGETGDIIMEAEELEFDNEELLDSIDEIMDELIEELEKNKNASPEEKKKIVEEKFEKLLKELEKLT
B26: GBRAP_160_4428 (protein)
chain: SEKLKKAKEKIEEIIEETVEMMKGQSAEERQVLVRVARGEIILELEELGLLTDEVDEVIDEEFDEIVEYIAENPDISDEELRELLEEAREKILKELEKVS
B27: GBRAP_14_3860 (protein)
chain: VEALVKAVERTAESTKELIAEIAPEHAEEIKAKVEELAKEIIEKIKKENLNIEEVEELVDEAAEKLGAYMREKGYLSDTEIAAFKAHLLSEFLLELEEIE
B28: GBRAP_160_4725 (protein)
chain: EEEIKEFVEEFREEFLETLELTKDESKENAKALFRGTAGEILQDAFENPFLTDEQEDVVAEILDELVEELEKNFDASLEEKKEIVEEKMEELLEKLLELS
B29: GBRAP_128_3486 (protein)
chain: STEEVVAKTKELMEKIKNSSLEEVEEIARELVELLGQADPESREAATEVILEKLKELSAEKLEILADVLRERQPELDPFGAEQAAEIQVEALNEAEEKEE

The binders below were run against GABARAP, O95166 (assay: median log2 fold change of GCK-ALFA target abundance (FLAG IP / Myc IP barcode read proportion) (log2 ratio); each designed protein is fused to an ALFA-tag nanobody in HEK293 cells to bring the named protein to FLAG-tagged glucokinase (GCK); Myc marks an untargeted standard; higher = target protein stabilised (more abundant)). Conditions: target protein: 3xFLAG-MCP-GCK-ALFA reporter; HEK293 landing pad (RPLP).
GABARAP, O95166, sequence (O95166 whole entry, the tested form may be a part): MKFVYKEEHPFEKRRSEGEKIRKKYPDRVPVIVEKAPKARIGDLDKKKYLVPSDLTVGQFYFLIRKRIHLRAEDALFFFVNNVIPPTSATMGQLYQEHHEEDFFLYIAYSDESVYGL
Summary of the method: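 An ALFA-nanobody-fused binder library was recombined into HEK293 landing-pad cells and induced with 2 μg mL^−1 doxycycline. Cells were transfected with a plasmid expressing a FLAG-tagged target and a Myc-tagged standard. After 48 h, lysates underwent anti-FLAG and anti-Myc immunoprecipitation, and circular RNA barcodes were reverse transcribed, amplified and sequenced. Target abundance is the per-binder median log2 ratio of FLAG to Myc barcode read proportions. Barcodes needed ≥10^−7 proportion in both replicates, binders ≥3 barcodes per replicate, and a 10^−6 pseudocount was added; the two replicates were pooled.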

B1 and B2 are within 0.2 log units of each other in “median log2 fold change” value: 0.201 for the first, 0.209 for the second.

First: B3
Second: B4
The “median log2 fold change” value of the first is higher: 0.0855 for the first, -0.77 for the second.

First: B5
Second: B6
The “median log2 fold change” value of the first is lower: -0.362 for the first, 0.274 for the second.

B7 and B8 are within 0.2 log units of each other in “median log2 fold change” value: -0.581 for the first, -0.621 for the second.

Compared with B9, B10 is higher in “median log2 fold change” value: -0.0383 for the first, 0.168 for the second.

Going from B11 to B12, the “median log2 fold change” value falls from 0.182 to -1.48.

Compared with B13, B14 is higher in “median log2 fold change” value: -0.406 for the first, 0.139 for the second.

B15 and B16 are within 0.2 log units of each other in “median log2 fold change” value: 0.086 for the first, 0.0764 for the second.

First: B17
Second: B18
The “median log2 fold change” value of the first is lower: -0.236 for the first, 0.295 for the second.

Compared with B19, B20 is lower in “median log2 fold change” value: -0.485 for the first, -0.761 for the second.

B21 and B22 are within 0.2 log units of each other in “median log2 fold change” value: -0.119 for the first, -0.12 for the second.

Compared with B23, B24 is lower in “median log2 fold change” value: 0.108 for the first, -0.699 for the second.

B25 and B26 are within 0.2 log units of each other in “median log2 fold change” value: 0.018 for the first, 0.0554 for the second.

Compared with B27, B28 is lower in “median log2 fold change” value: 0.302 for the first, 0.0697 for the second.

B29 was tested, and the “median log2 fold change” value was 0.224.
